8 compounds from PubChem BioAssay (NCI) can be followed below.

Some test systems named below: NCI-H23 lung; NCI-H226 lung; NCI-H322M lung; HOP-62 NSCLC; NCI-H460 lung; HOP-92 NSCLC; NCI-H522 lung; A549/ATCC NSCLC; 786-0 renal; COLO 205 colon; DU-145 prostate; K-562 leukemia; MALME-3M melanoma; MDA-MB-231 breast; RXF 393 renal; SF-268 CNS; SF-295 CNS; SF-539 CNS; UACC-257 melanoma; M14 melanoma.
Assay in all cases: NCI-60 one-dose screen, 48 h (100 = growth as untreated, 0 = no growth, -100 = all killed)
Holding throughout (settings): 10 µM unless noted

Compounds without any hit were thinned out: in the full panel of roughly 83,000, 20% have a hit.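 96-well plates, one dose, 48 hours. Percent growth reported; active if below 10.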 A number with no mark means an inactive call. The source made the active and inactive calls.

In the case of `COc1cnc2c(c1)C(=O)c1c-2n(CCCNCCN2CCOCC2)c(=O)c2cc([N+](=O)[O-])ccc12`, the growth with NCI-H23 lung was -21.7% (active); with NCI-H226 lung, -52.7% (active); in the assay on NCI-H322M lung, 6.04% (active); with HOP-62 NSCLC it was -0.313% (active); in the assay on NCI-H460 lung, -55.2% (active); with HOP-92 NSCLC, -4.05% (active). Further, the growth is -19.9% (active) in the assay with NCI-H522 lung; -72.1% (active) with A549/ATCC NSCLC; -53.6% (active) in the assay with 786-0 renal; -2.78% (active) in the assay on COLO 205 colon; 2.63% (active) in the assay with DU-145 prostate; 0.36% (active) with K-562 leukemia. For the same compound, the growth is -11.7% (active) with MALME-3M melanoma; 2.48% (active) in the assay with MDA-MB-231 breast; -32.3% (active) with RXF 393 renal; 12.3% with SF-268 CNS; 1.52% (active) in the assay on SF-295 CNS; -1.79% (active) in the assay with SF-539 CNS. The growth is 5.34% (active) in the assay on UACC-257 melanoma and 6.27% (active) in the assay on M14 melanoma.
With `COc1cc2c(cc1-c1c(C)noc1C)ncc1nc(C3CC3)n([C@H](C)COC(F)F)c12`, the growth was 65.4% with NCI-H23 lung; 58.1% with NCI-H226 lung; 47.8% with NCI-H322M lung; 43.4% in the assay with HOP-62 NSCLC; 60.7% in the assay with NCI-H460 lung; 37% in the assay on HOP-92 NSCLC. Also, the growth in the assay with NCI-H522 lung is 27.4%; with A549/ATCC NSCLC, 36.1%; in the assay with 786-0 renal, 51.6%; with COLO 205 colon it was 25.1%; in the assay with DU-145 prostate, 72.4%; with K-562 leukemia it was 30.4%. Also, the growth in the assay with MALME-3M melanoma was 80.4%; with MDA-MB-231 breast, 51%; with RXF 393 renal, 53.9%; in the assay with SF-268 CNS, 71.2%; with SF-295 CNS, 56.8%; in the assay with SF-539 CNS it was 39.4%. Also, the growth was 36.3% in the assay on UACC-257 melanoma and 44.2% in the assay with M14 melanoma.
For `Cc1csc(Nc2nc(-c3ccc(Cl)cc3)nc(C(Cl)(Cl)Cl)n2)n1`, the growth with NCI-H23 lung is 95.3%; in the assay with NCI-H226 lung, 110%; in the assay with NCI-H322M lung, -3.18% (active); with HOP-62 NSCLC, 76.4%; in the assay on NCI-H460 lung, 56.6%; in the assay with HOP-92 NSCLC, 83.3%. Further, the growth is 92.8% with NCI-H522 lung; 34.6% with A549/ATCC NSCLC; 89.5% with 786-0 renal; 52.6% in the assay on COLO 205 colon; 12.6% with DU-145 prostate; 87.2% in the assay with K-562 leukemia. The growth was 99.9% in the assay with MALME-3M melanoma; 79.9% with MDA-MB-231 breast; 87.1% in the assay with RXF 393 renal; 90.5% in the assay with SF-268 CNS; 60.8% in the assay on SF-295 CNS; 87.2% with SF-539 CNS. Moreover, the growth with UACC-257 melanoma is 98.7%.
With `O=C1C(Cl)=C(Nc2ccc(S(=O)(=O)c3ccc(NC4=C(Cl)C(=O)c5ccccc5C4=O)cc3)cc2)C(=O)c2ccccc21`, the growth with NCI-H23 lung was -12.9% (active); in the assay with NCI-H226 lung it was 91.2%; with NCI-H322M lung, 64.5%; with HOP-62 NSCLC, 36.1%; in the assay with NCI-H460 lung, 37.2%; with HOP-92 NSCLC it was -26.2% (active). Moreover, the growth with NCI-H522 lung was -67.4% (active); with A549/ATCC NSCLC, 74%; in the assay with 786-0 renal, 26.4%; with COLO 205 colon, -54.9% (active); in the assay on DU-145 prostate, -15.1% (active); in the assay with K-562 leukemia, 8.57% (active). Also, the growth in the assay on MALME-3M melanoma was -48.5% (active); in the assay on MDA-MB-231 breast it was 45.4%; with RXF 393 renal it was -96% (active); in the assay on SF-268 CNS it was -56.3% (active); with SF-295 CNS it was 34.1%; in the assay with SF-539 CNS, 1.36% (active). Further, the growth in the assay with UACC-257 melanoma is -81.3% (active).
In the case of `COc1cnc2c(c1)C(=O)c1c-2n(CCCNC2=NCCS2)c(=O)c2cc([N+](=O)[O-])ccc12`, the growth with NCI-H23 lung is -47.1% (active); with NCI-H226 lung, 8.43% (active); in the assay with NCI-H322M lung it was -19.6% (active); with HOP-62 NSCLC, -59.6% (active); in the assay with NCI-H460 lung, -81.9% (active); in the assay on HOP-92 NSCLC, 24.9%. Also, the growth was 22.8% in the assay on NCI-H522 lung; -77.2% (active) with A549/ATCC NSCLC; -93% (active) in the assay on 786-0 renal; -67.1% (active) in the assay with COLO 205 colon; -74.7% (active) in the assay on DU-145 prostate; -14.9% (active) in the assay on K-562 leukemia. The growth was -60.6% (active) in the assay with MALME-3M melanoma; -58.4% (active) with MDA-MB-231 breast; -2.16% (active) in the assay on RXF 393 renal; -39.4% (active) in the assay with SF-268 CNS; 11.7% in the assay on SF-295 CNS; -66.5% (active) with SF-539 CNS. The growth with UACC-257 melanoma was 35.4%.
With `CCSc1ncnc2c1ncn2C1OC(CO)C(O)C1O` (stereo not given), the growth is 24.6% with NCI-H23 lung; 62.9% in the assay on NCI-H226 lung; 42.6% in the assay on NCI-H322M lung; 21.1% in the assay on HOP-62 NSCLC; 14.9% with NCI-H460 lung; 33% in the assay on HOP-92 NSCLC. In addition, the growth with NCI-H522 lung is 19.5%; in the assay on A549/ATCC NSCLC, 14.6%; in the assay with 786-0 renal, 24.1%; in the assay on COLO 205 colon, 20.8%; with DU-145 prostate, 22.7%; in the assay with K-562 leukemia, 15.9%. Also, the growth in the assay with MALME-3M melanoma is 53.5%; in the assay with MDA-MB-231 breast, 64.4%; in the assay on RXF 393 renal, 36.7%; with SF-268 CNS, 19.4%; with SF-295 CNS, 31.4%; with SF-539 CNS, 25.3%. Also, the growth in the assay on UACC-257 melanoma was 59.6%.
Consider `CC1(n2nnnc2N2CCCN(c3ncccc3N)CC2)CCC1`, for which the growth with NCI-H23 lung was 103%; in the assay on NCI-H226 lung it was 90.4%; in the assay with NCI-H322M lung it was 94.2%; with HOP-62 NSCLC, 99%; in the assay on NCI-H460 lung, 99.5%; in the assay on HOP-92 NSCLC, 95.7%. In addition, the growth with NCI-H522 lung is 100%; in the assay on A549/ATCC NSCLC, 107%; in the assay with 786-0 renal, 104%; with COLO 205 colon it was 111%; in the assay with DU-145 prostate it was 109%; in the assay on K-562 leukemia, 87.8%. For the same compound, the growth in the assay with MALME-3M melanoma is 98.6%; in the assay on MDA-MB-231 breast, 99.9%; in the assay on RXF 393 renal it was 98.2%; with SF-268 CNS, 97%; in the assay on SF-295 CNS, 95.5%; in the assay with SF-539 CNS, 94.8%. Also, in the assay with UACC-257 melanoma, the growth is 108%.
For `N#C/C(=C\c1ccc(-c2ccccc2)o1)c1nc(-c2ccco2)cs1`, the growth was 82.7% with NCI-H23 lung; 81.3% in the assay on NCI-H226 lung; 84.6% in the assay on NCI-H322M lung; 98.6% in the assay on HOP-62 NSCLC; 85% with NCI-H460 lung; 87.4% in the assay with HOP-92 NSCLC. For the same compound, the growth with NCI-H522 lung is 93.8%; in the assay on A549/ATCC NSCLC, 101%; with 786-0 renal it was 106%; with COLO 205 colon, 104%; in the assay on DU-145 prostate it was 107%; with K-562 leukemia, 93.2%. In addition, the growth in the assay on MALME-3M melanoma was 94.8%; in the assay with MDA-MB-231 breast it was 86.3%; in the assay with RXF 393 renal, 105%; in the assay with SF-268 CNS, 101%; with SF-295 CNS, 97.6%; in the assay with SF-539 CNS, 94.9%. In addition, the figures for the growth in the assay with UACC-257 melanoma and with M14 melanoma were 103% and 93.8%, respectively.
